The values that follow come from PubChem BioAssay (NCATS).

Several values for one entry are separate records, joined by “and”; a condition that tells them apart may be missing. Equal values may be shown once. Activity calls are given as the source filed them. The call rests on the fitted dose curve. Bounds are passed on as bounds.
Potency means the concentration at half of the fitted maximal effect.

Glucocorticoid receptor (Homo sapiens), sequence (P04150 whole entry, looked up): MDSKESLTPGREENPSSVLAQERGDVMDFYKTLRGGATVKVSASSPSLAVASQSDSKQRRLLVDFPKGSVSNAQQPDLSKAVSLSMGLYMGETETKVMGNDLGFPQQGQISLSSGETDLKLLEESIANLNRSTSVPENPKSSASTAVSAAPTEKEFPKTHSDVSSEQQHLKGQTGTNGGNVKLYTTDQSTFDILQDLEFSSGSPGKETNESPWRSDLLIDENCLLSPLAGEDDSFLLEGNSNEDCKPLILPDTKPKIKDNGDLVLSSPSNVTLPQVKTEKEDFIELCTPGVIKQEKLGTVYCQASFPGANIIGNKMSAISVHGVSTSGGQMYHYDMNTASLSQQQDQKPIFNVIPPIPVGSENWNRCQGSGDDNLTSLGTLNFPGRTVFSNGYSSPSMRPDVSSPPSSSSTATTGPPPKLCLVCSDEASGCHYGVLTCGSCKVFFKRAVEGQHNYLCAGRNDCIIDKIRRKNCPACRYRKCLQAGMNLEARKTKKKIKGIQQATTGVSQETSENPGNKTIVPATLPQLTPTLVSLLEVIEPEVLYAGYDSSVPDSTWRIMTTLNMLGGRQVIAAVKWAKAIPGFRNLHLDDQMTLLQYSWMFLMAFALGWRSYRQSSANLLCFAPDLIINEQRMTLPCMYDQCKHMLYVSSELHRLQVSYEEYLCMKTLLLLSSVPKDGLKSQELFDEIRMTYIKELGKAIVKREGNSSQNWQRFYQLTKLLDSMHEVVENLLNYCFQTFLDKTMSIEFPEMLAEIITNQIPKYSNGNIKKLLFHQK

The assay concerns the target Glucocorticoid receptor (Homo sapiens) (UniProt P04150). The assay can be described thus: GR-EFC Redistribution (AID 451). The settings on record: CHO-K1 GR-EFC translocation, beta-gal luminescence, 2 h. An excerpt:
NIH Molecular Libraries Screening Centers Network [MLSCN]
NIH Chemical Genomics Center [NCGC]
The glucocorticoid receptor (GR) is a cytoplasmic receptor that belongs to the nuclear receptor family of ligand-dependent transcription factors. Upon glucocorticoid binding to its receptor, the glucocorticoid-GR complex translocates into the nucleus, where it binds as a dimer to specific DNA sequences (glucocorticoid response elements), enhancing or suppressing transcription of a wide variety of glucocorticoid-responsive genes. In addition to their important roles in normal physiology and metabolism, glucocorticoids are administered exogenously as treatments for a wide variety of allergic, autoimmune, and neoplastic conditions. Identification of compounds that modulate aspects of GR signalling would be useful in dissecting glucocorticoid response pathways as well as developing GR modulators with more targeted clinical effects.
Traditionally, GR modulators have been identified using receptor binding or direct transactivation assays. However, assays for glucocorticoid-dependent nuclear translocation can also be used to screen for compounds affecting GR signaling.
Immunocytochemical staining has been used to assay for GR translocation, but is not suitable for high throughout screening due to the multiple reagent addition and wash steps required. Recently, a novel cell-based GR assay in Enzyme Fragment Complementation (EFC) format was developed by DiscoveRx (Fremont, CA). The assay uses EFC of b-galactosidase (b-gal) as an indicator of GR-translocation in engineered CHO-K1 biosensor cells. The enzyme acceptor (EA) fragment of b-gal resides in the nucleus , as designed through the use of a proprietary set of sequence additions and modifications. The small peptide enzyme donor (ED) fragment of b-gal is fused directly to the C-terminus of GR, and is localized in the cytoplasm is the absence of receptor signaling. Upon binding to a GR ligand, the complex translocates to the nucleus, where intact enzyme activity is restored by complementation and b-gal activity is detected. We optimized this GR-EFC assay in homogenous 1536-well plate assay format for high throughput screening.
NCGC Assay Protocol Summary:
CHO-K1 cells stably expressing NLS-enzyme acceptor fragment (EA) of b-gal and GR-enzyme donor (ED) fragment of b-gal were maintained in F12 medium (Invitrogen, Carlsbad, CA) at 37 Celsius degrees under a humidified atmosphere containing 5% CO2 and 95% air. The medium contained 10% FBS, 2 mM L-glutamine, 50 U/ml penicillin 50 ug/ml streptomycin, and 250 ug/ml hygromycin and 500 ug/ml G418 (Invitrogen).
GR-translocation was measured beta-gal enzyme activity using the PathHunter Detection Kit containing cell membrane permeablizing reagent and beta-gal substrate (DiscoveRx, Fremont, CA). All compounds were screened as titrations from 0.6 nM to 46 uM final concentration. The assay was performed in 1536-well format as follows:
5 uL cell suspension (1,000 cells)/well
Incubation at 37 Celsius degrees for two hours
1.25 uL 1X detection buffer from the kit supplied by DiscoveRx
Incubation at room temperature for one hour
Read plate in luminescence mode in ViewLux plate reader (PerkinElmer)
Keywords: NIH Roadmap, MLSCN, MLI, MLSMR, GR-EFC, GREFC, qHTS, NCGC
As to `CN(Cc1ccco1)c1nc(-c2ccc3c(c2)OCO3)nc2ccccc12`, the Potency was > 46 µM (inactive).
Then `N#Cc1cccc(-c2cc(-n3ccnc3)ncn2)c1`, with > 46 µM (inactive); and `CS(=O)(=O)N1CCC[C@@]2(CCN(C(c3ccccc3)c3ccccc3)C2)C1`, with > 46 µM (inactive); and `CS(=O)(=O)Nc1cccc(-c2cncnc2NCc2cccnc2)c1`, with > 46 µM (inactive).
On to `COc1cc2c(cc1OC)C(=O)Cc1ccc3c(c1CN(C)CC2)OCO3`, for which the Potency is > 46 µM (inactive).
Then `COc1cccc(Cn2c(=O)c(-c3cccs3)nc3cncnc32)c1`, with > 46 µM (inactive); and `COc1ccc(-c2nc3cnc(Oc4ccccc4)nc3n(Cc3cccs3)c2=O)cc1`, with > 46 µM (inactive).
Then `COc1ccccc1-c1nc(N(C)Cc2ccco2)c2ccccc2n1`, with > 46 µM (inactive); and `CC(=O)NCCNc1nc(-c2ccccc2C)nc2ccccc12`, with > 46 µM (inactive); and `O=c1c(-c2ccccc2)nc2cnc(N3CCOCC3)nc2n1Cc1cccs1`, with > 46 µM (inactive).
In the case of `CCNc1ncc2nc(-c3cc(F)cc(F)c3)c(=O)n(CCC#N)c2n1` it was > 46 µM (inactive); in that of `CS(=O)(=O)N1CCC2(CCCN(c3cccc(-c4ccccc4)c3)C2)CC1`, > 46 µM (inactive); in that of `COCCn1c(=O)c(-c2cccc(C#N)c2)nc2cnc(N3CCN(C)CC3)nc21`, > 46 µM (inactive).
In the case of `COCC(=O)N1CCC2(CCN(Cc3ccccc3)CC2)CC1`, the Potency was > 46 µM (inactive).
Then `COc1ccc2[nH]cc(CCNc3ncncc3-c3ccc(C(=O)N(C)C)cc3)c2c1`, with > 46 µM (inactive).
Consider `O=C(c1cnccn1)N1CCC[C@@]2(CCN(Cc3ccccc3)C2)C1`, for which the Potency is > 46 µM (inactive).
In the case of `Cc1cccc(CNc2ncnc3ccc(-c4ccccc4C#N)cc23)c1` it was > 46 µM (inactive); in that of `CC(=O)O[C@@H](C)C[N+](C)(C)C`, > 46 µM (inactive) and > 20.6 µM (inactive); in that of `COc1ncc2nc(-c3cc(F)cc(F)c3)c(=O)n(Cc3cccs3)c2n1`, > 46 µM (inactive).
Then `O=C(Oc1ccccc1)N1CCC[C@@]2(CCN(c3ccccc3)C2)C1`, with > 46 µM (inactive); and `CCNc1ncc2nc(-c3ccc(F)cc3)c(=O)n(-c3ccc(OC)cc3)c2n1`, with > 46 µM (inactive).
Take `CCCC[P+](CCCC)(CCCC)Cc1ccc(NC(=O)[C@@H](Cc2ccc3ccccc3c2)NC(=NC2CCCCC2)NC2CCCCC2)cc1`: the Potency is > 46 µM (inactive).
Then `O=c1c(-c2ccc(F)c(F)c2)nc2cncnc2n1Cc1ccccc1Cl`, with > 46 µM (inactive); and `CC(=O)N1CCC2(CCN(Cc3ccccc3)CC2)CC1`, with > 46 µM (inactive); and `N#Cc1cccc(NC(=O)N2CCCC3(CCN(C(=O)c4csnn4)CC3)C2)c1`, with > 46 µM (inactive).
Consider `Cc1cccc(CNc2cc(-c3cccc(NS(C)(=O)=O)c3)ncn2)c1`, for which the Potency was > 46 µM (inactive).
In the case of `COC(=O)N1CCC2(CC1)CCN(c1cccc(-c3ccccc3)c1)CC2` it was > 46 µM (inactive); in that of `Cc1ccccc1-c1nc(NC2CC2)c2ccccc2n1`, > 46 µM (inactive).
Then `CN(C)Cc1ccccc1-c1cc(N(C)C)ncn1`, with > 46 µM (inactive); and `COc1cccc(-c2nccc(NCc3cnc(C)cn3)n2)c1`, with > 46 µM (inactive); and `CN(C)c1ncc2nc(-c3cc(F)cc(F)c3)c(=O)n(CCc3ccccc3)c2n1`, with > 46 µM (inactive).
In the case of `COc1ccc(C(=O)N2CCC[C@@]3(CCN(CC(C)C)C3)C2)cc1` it was > 46 µM (inactive); in that of `O=C(c1cnccn1)N1CCC2(CC1)CCN(c1ncccn1)CC2`, > 46 µM (inactive).
Regarding `COc1cccc(Cn2c(=O)c(-c3ccc(Cl)cc3)nc3cnc(N4CCNCC4)nc32)c1`, the Potency is > 46 µM (inactive).
Regarding `O=C(c1csnn1)N1CCC2(CC1)CCN(c1ccccn1)CC2`, the Potency was > 46 µM (inactive).
With `COc1ncc2nc(-c3cn(C)c4ccccc34)c(=O)n(-c3ccccc3)c2n1`, the Potency was > 46 µM (inactive).
With `COc1cccc(-c2ccc3ncnc(NC4CC4)c3c2)c1`, the Potency was > 46 µM (inactive).
Then `COCCn1c(=O)c(-c2ccc(OC)cc2)nc2cnc(N3CCOCC3)nc21`, with > 46 µM (inactive).
Then `O=c1c(-c2cccs2)nc2cnc(Oc3cccc(Cl)c3)nc2n1C1CC1`, with > 46 µM (inactive); and `COc1cccc(-c2cncnc2NCc2ccc(OC)cc2OC)c1`, with > 46 µM (inactive).
